According to PubChem BioAssay AID1159580 (chemical genetic matrix, 2015):
Where “and” joins values, the source holds several entries; their conditions need not be identical. Identical values can stand only once. About 2,000 (36%) of roughly 5,500 compounds were called active. Roughly 18% stayed inconclusive and do not appear here. Rule as the data show it: active = normalized growth mostly below about 0.91 (no sharp cut-off); inconclusive = no clear call, values can overlap the other calls; inactive = mostly above about 0.92. This is one part of the list.

Assay: chemical genetic growth profiling, strain panel (AID 1159580);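 also: tested at 20 µM; growth read once vehicle control cultures reached saturation at 30 °C; 1 = growth at the plate median or of vehicle wells; lower values mean less growth of the strain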
Settings: growth OD

Measured: normalized growth

CC(C)NCC(O)COc1cccc2[nH]ccc12 (stereo not given)
inactive: S. cerevisiae deletion strains, locus YJR075W, strain HOC1, stronger effect = lower value 1.01 | S. cerevisiae deletion strains, locus YKL009W, strain mrt4, stronger effect = lower value 0.966 | S. cerevisiae deletion strains, locus YKL068W, stronger effect = lower value 0.984 | S. cerevisiae deletion strains, locus YKL085W, strain MDH1 (second series), stronger effect = lower value 0.968 | S. cerevisiae deletion strains, locus YKL085W, strain MDH1, stronger effect = lower value 0.968 | S. cerevisiae deletion strains, locus YKL160W, strain elf1, stronger effect = lower value 1 | S. cerevisiae deletion strains, locus YKL190W, strain CNB1, stronger effect = lower value 0.993 | S. cerevisiae deletion strains, locus YKR001C, strain vps1, stronger effect = lower value 0.988 | S. cerevisiae deletion strains, locus YKR026C, strain gcn3, stronger effect = lower value 0.966 | S. cerevisiae deletion strains, locus YKR091W, strain srl3, stronger effect = lower value 0.992 | S. cerevisiae deletion strains, locus YLL026W, stronger effect = lower value 0.983 | S. cerevisiae deletion strains, locus YLL041C, strain sdh2, stronger effect = lower value 0.983 | S. cerevisiae deletion strains, locus YLR027C, strain aat2, stronger effect = lower value 0.985 | S. cerevisiae deletion strains, locus YLR039C, strain RIC1, stronger effect = lower value 0.962 | S. cerevisiae deletion strains, locus YLR058C, strain SHM2, stronger effect = lower value 0.996 | S. cerevisiae deletion strains, locus YLR102C, strain apc9, stronger effect = lower value 0.988 | S. cerevisiae deletion strains, locus YLR113W, strain HOG1, stronger effect = lower value 0.987 | S. cerevisiae deletion strains, locus YLR221C, strain rsa3, stronger effect = lower value 0.994 | S. cerevisiae deletion strains, locus YLR258W, strain gsy2, stronger effect = lower value 0.981 | S. cerevisiae deletion strains, locus YLR262C, strain YPT6 (second series), stronger effect = lower value 0.994 | S. cerevisiae deletion strains, locus YLR262C, strain YPT6, stronger effect = lower value 0.966 | S. cerevisiae deletion strains, locus YLR268W, strain sec22, stronger effect = lower value 0.953 | S. cerevisiae deletion strains, locus YLR320W, strain mms22, stronger effect = lower value 0.977 | S. cerevisiae deletion strains, locus YLR330W, strain CHS5, stronger effect = lower value 0.978 | S. cerevisiae deletion strains, locus YLR342W, strain FKS1 (second series), stronger effect = lower value 0.994 | S. cerevisiae deletion strains, locus YLR342W, strain FKS1, stronger effect = lower value 0.996 | S. cerevisiae deletion strains, locus YLR357W, strain rsc2, stronger effect = lower value 0.952 | S. cerevisiae deletion strains, locus YLR370C, strain arc18, stronger effect = lower value 0.974 | S. cerevisiae deletion strains, locus YLR371W, strain rom2, stronger effect = lower value 0.97 | S. cerevisiae deletion strains, locus YLR384C, strain iki3, stronger effect = lower value 0.992 | S. cerevisiae deletion strains, locus YLR418C, strain cdc73, stronger effect = lower value 1 | S. cerevisiae deletion strains, locus YML016C, strain PPZ1, stronger effect = lower value 0.995 | S. cerevisiae deletion strains, locus YML032C, strain rad52, stronger effect = lower value 0.984 | S. cerevisiae deletion strains, locus YML120C, strain ndi1, stronger effect = lower value 0.976 | S. cerevisiae deletion strains, locus YML124C, strain tub3, stronger effect = lower value 0.989 | S. cerevisiae deletion strains, locus YMR058W, strain fet3, stronger effect = lower value 0.977 | S. cerevisiae deletion strains, locus YMR078C, strain ctf18, stronger effect = lower value 0.981 | S. cerevisiae deletion strains, locus YMR125W, strain sto1, stronger effect = lower value 0.953 | S. cerevisiae deletion strains, locus YMR129W, stronger effect = lower value 0.974 | S. cerevisiae deletion strains, locus YMR205C, strain PFK2, stronger effect = lower value 0.968 | S. cerevisiae deletion strains, locus YMR223W, strain ubp8, stronger effect = lower value 1.03 | S. cerevisiae deletion strains, locus YMR231W, strain pep5, stronger effect = lower value 0.984 | S. cerevisiae deletion strains, locus YMR263W, strain SAP30, stronger effect = lower value 0.985 and 1 and 0.998 | S. cerevisiae deletion strains, locus YMR307W, strain GAS1, stronger effect = lower value 1 and 0.998 | S. cerevisiae deletion strains, locus YNL067W, strain RPL9B, stronger effect = lower value 0.992 | S. cerevisiae deletion strains, locus YNL071W, strain lat1, stronger effect = lower value 0.982 | S. cerevisiae deletion strains, locus YNL128W, strain TEP1, stronger effect = lower value 0.986 | S. cerevisiae deletion strains, locus YNL153C, strain GIM3, stronger effect = lower value 1.01 | S. cerevisiae deletion strains, locus YNL175C, strain NOP13, stronger effect = lower value 0.995 and 1.02 | S. cerevisiae deletion strains, locus YNL183C, strain NPR1, stronger effect = lower value 0.955 | S. cerevisiae deletion strains, locus YNL197C, strain WHI3, stronger effect = lower value 0.986 and 1.02 | S. cerevisiae deletion strains, locus YNL209W, strain ssb2, stronger effect = lower value 0.99 | S. cerevisiae deletion strains, locus YNL224C, strain SQS1, stronger effect = lower value 0.992 and 0.996 | S. cerevisiae deletion strains, locus YNL233W, strain BNI4, stronger effect = lower value 0.995 | S. cerevisiae deletion strains, locus YNL248C, strain rpa49, stronger effect = lower value 1 | S. cerevisiae deletion strains, locus YNL250W, strain rad50, stronger effect = lower value 0.986 | S. cerevisiae deletion strains, locus YNL271C, strain bni1, stronger effect = lower value 0.993 | S. cerevisiae deletion strains, locus YNL298W, strain CLA4, stronger effect = lower value 0.977 | S. cerevisiae deletion strains, locus YNL307C, strain MCK1, stronger effect = lower value 0.982 | S. cerevisiae deletion strains, locus YNL322C, strain KRE1 (second series), stronger effect = lower value 0.994 | S. cerevisiae deletion strains, locus YNL322C, strain KRE1, stronger effect = lower value 0.995 and 0.991 and 1.02 | S. cerevisiae deletion strains, locus YNR049C, strain mso1, stronger effect = lower value 0.975 | S. cerevisiae deletion strains, locus YNR052C, strain pop2, stronger effect = lower value 0.967 | S. cerevisiae deletion strains, locus YOL006C, strain TOP1, stronger effect = lower value 1.04 | S. cerevisiae deletion strains, locus YOL012C, strain htz1 0.915 | S. cerevisiae deletion strains, locus YOL147C, strain pex11, stronger effect = lower value 0.992 | S. cerevisiae deletion strains, locus YOR001W, strain rrp6, stronger effect = lower value 0.994 | S. cerevisiae deletion strains, locus YOR061W, strain CKA2, stronger effect = lower value 0.996 | S. cerevisiae deletion strains, locus YOR069W, strain VPS5, stronger effect = lower value 0.991 | S. cerevisiae deletion strains, locus YOR070C, strain gyp1, stronger effect = lower value 0.981 | S. cerevisiae deletion strains, locus YOR080W, strain dia2, stronger effect = lower value 0.983 | S. cerevisiae deletion strains, locus YOR083W, strain WHI5 (second series), stronger effect = lower value 1.02 and 0.995 | S. cerevisiae deletion strains, locus YOR083W, strain WHI5, stronger effect = lower value 1.01 | S. cerevisiae deletion strains, locus YOR106W, strain vam3, stronger effect = lower value 1 | S. cerevisiae deletion strains, locus YOR136W, strain idh2, stronger effect = lower value 0.995 | S. cerevisiae deletion strains, locus YOR144C, strain elg1, stronger effect = lower value 0.992 | S. cerevisiae deletion strains, locus YOR184W, strain ser1, stronger effect = lower value 0.988 | S. cerevisiae deletion strains, locus YOR231W, strain MKK1, stronger effect = lower value 1 | S. cerevisiae deletion strains, locus YOR265W, strain rbl2, stronger effect = lower value 0.982 | S. cerevisiae deletion strains, locus YOR270C, strain vph1, stronger effect = lower value 0.973 | S. cerevisiae deletion strains, locus YOR290C, strain snf2, stronger effect = lower value 0.963 | S. cerevisiae deletion strains, locus YOR316C, strain cot1, stronger effect = lower value 0.98 | S. cerevisiae deletion strains, locus YPL051W, strain arl3, stronger effect = lower value 0.996 | S. cerevisiae deletion strains, locus YPL055C, strain LGE1, stronger effect = lower value 1.01 and 0.998 | S. cerevisiae deletion strains, locus YPL078C, strain atp4, stronger effect = lower value 0.989 | S. cerevisiae deletion strains, locus YPL106C, strain sse1, stronger effect = lower value 0.979 | S. cerevisiae deletion strains, locus YPL240C, strain hsp82, stronger effect = lower value 0.98 | S. cerevisiae deletion strains, locus YPL241C, strain CIN2, stronger effect = lower value 0.991 and 0.996 | S. cerevisiae deletion strains, locus YPL256C, strain CLN2, stronger effect = lower value 0.99 | S. cerevisiae deletion strains, locus YPR119W, strain clb2, stronger effect = lower value 0.981 | S. cerevisiae deletion strains, locus YPR141C, strain kar3, stronger effect = lower value 0.993 | S. cerevisiae deletion strains, locus YPR163C, strain tif3, stronger effect = lower value 0.984 | S. cerevisiae deletion strains, locus YPR167C, strain met16, stronger effect = lower value 0.977 | S. cerevisiae deletion strains, strain wtn01, stronger effect = lower value 0.985 | S. cerevisiae strains, strain wild type, stronger effect = lower value 1
